Experimental data as given in PubChem BioAssay (NCI).
About 83,000 compounds went through this panel and 20% of them were active in at least one assay; those are over-represented in the sample as a whole.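 48-hour exposure, single concentration, 96-well plates; percent growth endpoint where 0 means no net growth. Active: below 10.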 A number with no mark means an inactive call. Activity calls are given as the source filed them.

tested on: NCI-H322M lung; assay: NCI-60 one-dose screen, 48 h (100 = growth as untreated, 0 = no growth, -100 = all killed); details: 10 µM unless noted

Compound | growth
O=C(Nc1ccc2ncnc(Nc3cccc(C(F)(F)F)c3)c2c1)c1cccs1 | 40.7%
O=C1[C@@H](OS(=O)(=O)CC(F)(F)F)[C@H](c2ccc(F)cn2)N1c1cc2c3ccccc3ccc2c2ccccc12 | 104%
COc1cc2cc(c1Cl)N(C)C(=O)C[C@H](OC(=O)[C@H](C)N(C)C(=O)CCS)C[C@]1(C)O[C@H]1[C@H](C)[C@@H]1C[C@@](O)(NC(=O)O1)[C@H](OC)/C=C/C=C(\C)C2 | 42.8%
COc1cc(/C=C/C(=O)c2cccs2)ccc1OCc1ccc(Cl)nc1 | 85.9%
COc1cc(/C=C/C(=O)/C=C/c2cc3ccc(Cl)cc3[nH]c2=O)ccc1O | 92.2%
COc1ccc(/C=C/C(=O)/C=C(/C=C/c2ccc(OC)c(OC)c2)OB(F)F)cc1OC | 103%
COc1cc(/C=C/C(=O)/C=C/c2cc3ccc(Cl)cc3n(Cc3ccccc3)c2=O)ccc1O | 23.9%
C=C(C)[C@@H]1CC[C@]2(C(=O)OCCCC[P+](c3ccccc3)(c3ccccc3)c3ccccc3)CC[C@]3(C)[C@H](CC[C@@H]4[C@@]5(C)CC[C@H](OC(=O)C(Cl)Cl)C(C)(C)[C@@H]5CC[C@]43C)[C@@H]12 | 2.79% (active)
COc1ccc(C(=S)c2cc(OC)c(OC)c(OC)c2)cc1OC(=O)CCl | 42.4%
CNCc1cccc2c1OCCOCCOCCN(CCN1CCOCC1)S(=O)(=O)c1ccc(cc1)-c1cnc(N)c(n1)C(=O)N2 | 49.8%
COc1ccc2[nH]c(=O)c(/C=C/C(=O)/C=C/c3ccc(O)c(OC)c3)cc2c1 | 78.8%
